Experimental data from PubChem BioAssay AID652256 (National Center for Advancing Translational Sciences (NCATS), 2013).
This is one part of the list. Active and inactive are the calls of the source.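 The calls were made as follows: active = a half-inhibiting concentration could be measured and was below 100 µM; inactive = the rest.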

System: Thioredoxin reductase 1 (TXNRD1), rat
Test: qHTS Assay for Inhibitors of Mammalian Selenoprotein Thioredoxin Reductase 1 (TrxR1): DTNB Assay
Conditions: purified TrxR1, DTNB reduction, A412
Description: The selenoprotein thioredoxin reductase (TrxR; EC 1.8.1.9) is a FAD containing homodimeric pyridine nucleotide-disulfide oxidoreductase with many cellular roles. Together with NADPH and its prime substrate thioredoxin (Trx), the enzyme forms the core of the Trx system. The mammalian Trx system exerts a wide spectrum of functions including redox regulation, antioxidant defense, regulation of transcription factors as well as support of cell growth and replication. Many of these functions involve the reduction of Trx, which may subsequently reduce a number of different substrates including ribonucleotide reductase, peroxiredoxins or NFkB. Mammalian TrxR itself also has a broad substrate specificity, reducing both protein and non-protein substrates, including low molecular weight compounds such as dehydroascorbate, lipoic acid, ubiquinone, and juglone. In addition, several drugs in clinical use for anticancer treatment are indeed known to target TrxR1. This orthogonal DTNB assay seeks to further characterize cherry picks. […]
15 nM TrxR1 is reduced by 250 microM NADPH in TE buffer [50 mM Tris-HCl (pH 7.5), 2 mM EDTA] in a 96-well microtiter plate. […] During compound incubation, NADPH consumption is followed by the decrease in absorbance at 340 nm using a VersaMax microplate reader (Molecular Devices) to determine substrate potential of the compound. […]

## COc1ccc(-c2nc(CS(=O)CC(=O)N3CCC4(CC3)OCCO4)c(C)o2)cc1 (stereo unspecified)
  Potency: 1460 nM (active)
